Bcl-xL primary: Bcl-xL (human) inhibition; hit rate 0.7% among 320,000; GST-Bcl-xL / FITC-Bim BH3 peptide fluorescence polarization; inhibition, % at 10.9 µM;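 active means inhibition above the mean of all tested compounds plus 3 SD, cutoff set per campaign, cut at about 30% in these data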;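 further: 0% = DMSO wells and 100% = unlabeled Bim-BH3 peptide competitor; inhibitors lower millipolarization by displacing the labeled peptide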
Target sequence (Q07817 whole entry, looked up): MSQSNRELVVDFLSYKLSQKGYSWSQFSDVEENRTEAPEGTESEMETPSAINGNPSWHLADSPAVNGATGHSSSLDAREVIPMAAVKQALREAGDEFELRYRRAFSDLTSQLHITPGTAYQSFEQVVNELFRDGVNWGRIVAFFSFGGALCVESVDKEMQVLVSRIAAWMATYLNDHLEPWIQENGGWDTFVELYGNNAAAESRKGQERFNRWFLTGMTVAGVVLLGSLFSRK
Mcl1 Bid PPI: Mcl-1/Bid interaction inhibition | Q07820 | TR-FRET Mcl-1/Bid-Dy647 peptide binding, 1536-well | inhibition, % at 21.7 µM | hit rate 0.97% among 220,000;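 active means compounds that cut the binding signal by more than half at the single screening dose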;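 further: His-tagged Mcl-1 with europium anti-His antibody binding Bid BH3 peptide; 0% = Mcl-1 plus peptide wells and 100% = peptide-only wells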
Target sequence (Q07820 whole entry, looked up): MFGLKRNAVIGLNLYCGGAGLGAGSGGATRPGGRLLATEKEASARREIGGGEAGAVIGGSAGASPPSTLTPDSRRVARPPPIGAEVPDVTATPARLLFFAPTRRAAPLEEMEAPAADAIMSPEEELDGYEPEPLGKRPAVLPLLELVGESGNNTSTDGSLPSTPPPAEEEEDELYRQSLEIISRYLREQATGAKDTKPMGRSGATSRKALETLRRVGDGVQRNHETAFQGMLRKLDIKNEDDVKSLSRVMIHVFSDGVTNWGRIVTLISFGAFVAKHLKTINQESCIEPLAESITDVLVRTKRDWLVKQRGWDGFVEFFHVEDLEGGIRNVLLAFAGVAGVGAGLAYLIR
Bim-Mcl-1: human Bim-Mcl-1 interaction inhibition. Q07820. Bead-based flow cytometry, Bim peptide-Mcl-1 binding. inhibition, % at 10 µM. hit rate 0.1% among 190,000; in the data active means inhibition above about 40%;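 further: 0% = no compound tracer wells and 100% = peptide blocker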
Mcl1 Noxa PPI: disrupts binding of human Mcl-1 to Noxa peptide | Q07820 | TR-FRET Mcl-1/Noxa peptide binding, 2 h | inhibition, % at 21.7 µM | hit rate 1.5% among 220,000;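 active means compounds that cut the protein-peptide binding signal by more than 50% relative to plate controls in a single-dose test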;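 further: His-tagged Mcl-1 with rhodamine Noxa BH3 peptide and terbium anti-His antibody; 0% = Mcl-1 plus Noxa peptide wells and 100% = peptide-only wells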
MCL1-BIM inh: disrupts human MCL1 binding to BIM-BH3 peptide; Q07820; GST-MCL1 / FITC-Bim-BH3 fluorescence polarization; inhibition, % at 10.9 µM; hit rate 0.68% among 320,000;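 active means inhibition above the mean inhibition of all tested compounds plus 3 SD, set per campaign, cut at about 40% in these data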;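 further: 0% = DMSO wells and 100% = unlabeled Bim-BH3 peptide control; higher means more loss of mP so more displacement of Bim peptide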
GLD-1 TGE inh: GLD-1-TGE RNA interaction inhibition (C. elegans). inhibition, % at 5.96 µM. purified GLD-1 + fluorescein TGE RNA, fluorescence polarization. Q17339. hit rate 0.44% among 320,000;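 active means percent inhibition above a per-plate cutoff, the plate mean of test compounds plus 3 SD, cut at about 30% in these data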;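 further: 0% = DMSO wells with GLD-1 and probe and 100% = wells lacking GLD-1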
The depositor's hits bear a star; / = not tested or not shown. Only some compounds are listed: those with a hit (about 2.3% of all), similar ones and a draw of the others.

SMILES | Bcl-xL primary | Mcl1 Bid PPI | Bim-Mcl-1 | Mcl1 Noxa PPI | MCL1-BIM inh | GLD-1 TGE inh
Cc1ccc(Cl)c(N/C=C/C(=O)c2ccccc2)c1 | 2 | / | / | / | 0 | -5
CN1CCN(c2ccc([N+](=O)[O-])cc2/C=N/NC(=O)c2ccc(F)cc2)CC1 | / | 0 | -1 | 75* | / | /
COc1cc(NC(=S)NC(=O)c2ccccc2F)ccc1NC(=O)c1ccco1 | 7 | 53* | -7 | 32 | 12 | 7
COc1ccc2nc(NC(=O)Nc3cccc4ccccc34)sc2c1 | 5 | -33 | 0 | 75* | -3 | -4
O=[N+]([O-])c1ccc(N/N=C/c2cccc(O)c2O)c(S(=O)(=O)N2CCOCC2)c1 | 2 | 4 | 0 | 27 | 14 | -1
Cc1ccc(-c2nc3ccc(C(=O)O)cc3nc2-c2ccc(C)cc2)cc1 | 2 | 2 | -2 | 9 | 1 | 3
Cc1ccc(NC(=O)CCNC(=O)c2ccco2)cc1 | 0 | -1 | -4 | 5 | 8 | 8
Cc1ccccc1NC(=S)N/N=C1\CC(C)(C)Oc2ccc(O)cc21 | 82* | -131 | -3 | -63 | 8 | 4
COc1ccc(/C=N/Nc2nn3cnnc3c3ccccc23)cc1 | 9 | 9 | / | 57* | 6 | 7
COc1cccc2sc(/N=C/N(C)C)nc12 | -2 | 56* | / | 26 | 6 | 2
CCn1c(SCC(=O)Nc2nc3ccc(C)cc3s2)nc2c(c1=O)SC(C)C2 (centres undefined) | 5 | 56* | -1 | 29 | 9 | -2
COc1cc(OC)cc(-c2c(-c3cccs3)c3cc(-c4ccc(C(N)=O)cc4)ccc3n2C)c1 | / | / | / | / | / | 7
Cc1ccc(NC(=S)N/N=C2\CC(C)(C)Oc3ccc(O)cc32)cc1 | 2 | -41 | -9 | 23 | 8 | 5
FC(F)(F)c1cccc(N2CCN(Cc3cccnc3)CC2)c1 | 2 | 37 | -1 | 28 | -7 | 1
COc1cc(NS(=O)(=O)c2ccc(NC(=S)NC(=O)c3sc4ccccc4c3Cl)cc2)nc(OC)n1 | 15 | 66* | -4 | 69* | 8 | 2
Cc1ccc2nc3nc(NCC4CCCO4)c(C(=O)NC4CCCC4)cc3c(=O)n2c1 (centres undefined) | 4 | 2 | 0 | 15 | 2 | 3
CC1(OC(=O)c2cccs2)C(=O)C=C2C=C(C3CC3)OC=C2C1=O (centres undefined) | 27 | / | / | / | 39 | 35*
COC(=O)c1c(NC(=O)COC(=O)c2ccc(NC(=O)CC#N)cc2)sc2c1CCCCC2 | -12 | 19 | 0 | 67* | -18 | -10
CC(NC(=O)C(=O)NCCc1c[nH]c2ccccc12)c1ccccc1 (centres undefined) | 5 | / | / | / | -5 | 0
CN(C)c1ccc(Sc2nnc(NC(=O)Nc3ccc(Cl)cc3Cl)s2)cc1 | 6 | 18 | -6 | 89* | 4 | 7
CC1CN(C2CCN(S(=O)(=O)Cc3ccccc3)CC2)CC(C)O1 (centres undefined) | 0 | 51* | 0 | 14 | -9 | 2
COc1cccc(C(=O)N2CCN(Cc3ccccn3)CC2)c1OC | 3 | 68* | -1 | 28 | -6 | -5
CCN(CC)c1ccc(/C=C/c2cc(-c3ccccc3)c3ccccc3n2)cc1 | 30* | -1 | / | 9 | 31 | -141
CN1C(=O)c2ccccc2N(C)C1c1cccc(O)c1 (centres undefined) | 3 | / | / | / | 7 | 3
CSC(=NCc1cccnc1)NS(=O)(=O)c1cccs1 | 0 | 71* | 3 | -15 | -6 | 5
SMILES | Bcl-xL primary | Mcl1 Bid PPI | Bim-Mcl-1 | Mcl1 Noxa PPI | MCL1-BIM inh | GLD-1 TGE inh
CCCCn1c(=NC(=O)c2cccnc2)c(C#N)cc2c(=O)n3cccc(C)c3nc21 | 46* | -28 | -6 | 13 | 48* | 12
Clc1ccc2c(N/N=C/c3cccnc3)ccnc2c1 | 3 | -29 | 2 | 34 | -1 | 6
O=C(NNC(=O)C1CCN(S(=O)(=O)c2ccc(Cl)cc2)CC1)c1ccccc1O | 7 | / | / | / | 2 | 6
COc1ccccc1C1NC=C([N+](=O)[O-])C=C1[N+](=O)[O-] (centres undefined) | 5 | -1 | -7 | 77* | 3 | 7
CCOc1ccccc1Nc1nnc(Cc2ccccc2Cl)c(=O)[nH]1 | 7 | 53* | -8 | 25 | 13 | 1
O=C(Nc1ccc(Oc2ccc3c(c2)C(=O)N(c2ccc(O)cc2)C3=O)cc1)c1cccs1 | 3 | 66* | -2 | -62 | -2 | -2
Nc1ccc2nc(CCc3ccccc3)[nH]c2c1 | 7 | 46 | -3 | -14 | 7 | 3
O=C(O)c1ccc2nc(-c3ccccc3)sc2c1 | 7 | 3 | -4 | 15 | 7 | 2
O=S1(=O)c2ccccc2N=NN1Cc1cc(Cl)cc(Cl)c1 | 15 | 49 | -3 | 99* | 17 | 4
CC(=O)N1CCOc2ccc(S(=O)(=O)Nc3ccc(C)cn3)cc21 | 4 | / | / | / | 1 | 2
CCN(CC)CCNC(=O)C(=O)Nc1ccc2c(c1)N(S(=O)(=O)c1cccs1)CCC2 | 5 | / | / | / | 5 | 8
NNc1nc2c(-c3ccc(F)cc3)nnn2c2ccccc12 | 16 | -23 | 6 | 69* | 8 | -26
CC(OC(=O)c1ccc2ncsc2c1)C(=O)Nc1cccc(Cl)c1 (centres undefined) | 1 | / | / | / | 3 | 1
CC(C)=C1Cc2ccccc2C1=O | 0 | -41 | 2 | -2 | 1 | -1
CCN1CCN(S(=O)(=O)c2ccc(Cl)c(C(=O)N(C)Cc3ccccc3)c2)CC1 | -2 | / | / | / | -9 | 4
CCc1ccc(-c2nc(SCC(=O)N(C)C3CCS(=O)(=O)C3)n[nH]2)cc1 (centres undefined) | -7 | / | / | / | -5 | 1
Cc1c(Cl)cnc(NC(=O)COC(=O)[C@H](C)NC(=O)c2ccccc2)c1Cl | 32* | / | / | / | 46* | 16
COc1ccc(OCCOC(=O)CNS(=O)(=O)c2ccc(SC)c([N+](=O)[O-])c2)cc1 | 3 | / | / | / | 3 | 6
O=C(N/N=C/c1cc(Cl)ccc1O)c1ccc(Br)cc1 | 0 | -25 | 2 | 63* | 5 | -5
O=C(CCC(=O)N1CCN(S(=O)(=O)c2ccccc2)CC1)c1ccc(Br)cc1 | / | / | / | / | / | 1
CCOC(=O)C1=c2/c(=C/c3ccncc3)c(N)c(C(=O)OC)n2C(=O)C(c2ccncc2)S1 (centres undefined) | 2 | 62* | 3 | 30 | -9 | -3

Screens (PubChem BioAssay)
